PubChem BioAssay AID602365 (National Center for Advancing Translational Sciences (NCATS), 2012)
Records with an inconclusive call do not appear. Calls of active or inactive are those of the source. Calls come from the whole dose curve; as a rule, active = well fitted inhibition curve with a large enough effect; inconclusive = small, poorly fitted or top-dose-only effect; inactive = flat fitted curve, though single readings scatter.

Each molecule was assayed against Luciferin 4-monooxygenase (Photinus pyralis) (UniProt P08659) (assay: FLuc inhibitory activity for the follow-up compounds in a biochemical assay with 1mM D-luciferin). Settings: purified FLuc, luminescence; series mostly up to 57.5 µM.
Description: NCGC Assay Overview: Firefly (Photinus pyralis) luciferase is one of the most commonly used transcriptional reporters. It is considered one of the more dynamically responsive reporters - that is, responsive to changes in reporter transcription - as it requires no post-translational modifications and is enzymatically active directly after protein synthesis (Wood, 1998). With no endogenous expression in mammalian cells and without the requirement of external excitation, it offers very little background signal, thus generally providing excellent signal to background for most assays. Previous profiling work to determine the prevalence of compounds that affect FLuc enzymatic activity (PubChem AID 411) identified that ~3% of the MLSMR library (then at ~72K) inhibited FLuc. […] Of the compounds identified in this profile that inhibited FLuc, 151 compounds were selected for further analysis, in an effort to better understand their mode of inhibiting FLuc. The assay described here was to determine the activity of the compounds in a FLuc assay that contained a KM concentration of ATP and a high concentration (1mM) of D-luciferin.
NCGC Assay Protocol Summary: Reagents: 50mM Tris acetate, pH 7.5; 10mM Mg acetate; 1mM D-luciferin (Sigma #L9504); 10uM ATP; 0.01% Tween-20; 0.05% BSA; 10nM P. pyralis luciferase (Sigma #L9506) Control compounds used were two known firefly luciferase inhibitors (3-(5-(3-chlorophenyl)-1,2,4-oxadiazol-3-yl)benzoic acid and 5-(2-fluorophenyl)-3-phenyl-1,2,4-oxadiazole), and DMSO. Three microliters containing firefly luciferase substrates in buffer (final concentrations: 50mM Tris acetate, pH 7.5, 10mM Mg acetate, 0.01% Tween-20, 0.05% BSA, 1mM D-luciferin, 10uM ATP) are dispensed into each well of a Greiner white, solid-bottom 1536-well format plate using a flying reagent dispenser (FRD). These assay plates were then treated with 23nL of compound or DMSO using a Kalypsys pin tool, which allows for delivery of a 12-point intraplate titration of each compound to the assay plate (quantitative HTS), with a final compound concentrations ranging from approximately ~60uM to 0.3nM. One microliter of firefly luciferase in […] Tris-acetate buffer was then delivered by FRD to each well for a final enzyme concentration of 10nM. Luciferase activity was then measured using a ViewLux CCD imager (PerkinElmer), with an average exposure time of 2-30 seconds (2X binning, medium/high gain).

Chain of Luciferin 4-monooxygenase (Photinus pyralis) (P08659 whole entry, looked up): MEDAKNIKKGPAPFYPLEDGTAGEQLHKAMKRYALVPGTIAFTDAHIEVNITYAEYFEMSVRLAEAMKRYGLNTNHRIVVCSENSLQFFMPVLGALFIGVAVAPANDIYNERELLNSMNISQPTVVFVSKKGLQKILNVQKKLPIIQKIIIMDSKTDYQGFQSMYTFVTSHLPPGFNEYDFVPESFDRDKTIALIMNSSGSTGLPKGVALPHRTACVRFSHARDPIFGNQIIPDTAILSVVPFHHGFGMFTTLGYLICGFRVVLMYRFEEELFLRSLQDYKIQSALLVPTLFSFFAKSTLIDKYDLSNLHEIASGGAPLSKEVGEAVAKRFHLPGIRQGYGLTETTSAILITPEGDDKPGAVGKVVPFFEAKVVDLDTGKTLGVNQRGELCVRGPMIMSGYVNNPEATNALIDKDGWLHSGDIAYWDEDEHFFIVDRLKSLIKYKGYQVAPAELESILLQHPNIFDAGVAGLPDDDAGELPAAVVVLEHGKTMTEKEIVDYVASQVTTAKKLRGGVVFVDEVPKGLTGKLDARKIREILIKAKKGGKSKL

Potency, active:
Nc1ccc(-c2nc3ccc(C(=O)O)cc3s2)cc1 1.16 µM, COc1ccc2nc(NC(=O)c3ccc([N+](=O)[O-])o3)sc2c1 5.8 µM, O=C(Nc1ccccc1C(=O)O)c1cccc(NC(=O)c2ccccc2Cl)c1 36.6 µM, CN=c1scc(-c2ccccc2F)n1/N=C/c1ccc[nH]1 0.0819 µM, COc1ccc2nc(NC(=O)c3ccco3)sc2c1 3.26 µM, COc1ccc(C(=O)Nc2ccccc2C(=O)N/N=C/c2ccc(O)c(OC)c2)cc1 0.0103 µM, Cc1ccc2sc(-c3ccc(N)cc3)nc2c1 0.517 µM, Cc1c(NC(=O)c2cc(-n3cnnc3)ccc2Cl)cccc1-c1nc2ccccc2s1 0.919 µM, Cc1c(NS(C)(=O)=O)cccc1-c1nc2ccccc2s1 16.3 µM, c1ccc2sc(-c3ccc4c(c3)OCO4)nc2c1 1.3 µM, O=C(Nc1ccc(-c2nc3ccccc3s2)cc1)C1=COCCO1 0.366 µM, Nc1ccc2nc(-c3ccccc3)sc2c1 0.919 µM, Cc1ccc2nc(-c3ccc(N)cc3)sc2c1 0.517 µM, COc1ccc(C(=O)Nc2nc3ccc(OC)cc3s2)cc1 5.17 µM, O=C(Nc1ccccc1C(=O)O)c1ccc(NC(=O)C2CCCCC2)cc1 16.3 µM, Cc1ccc(C(=O)O/N=C(\N)c2ccccn2)cc1 0.183 µM, O=C(Nc1ccccc1C(=O)O)c1ccc(NC(=O)C2CC2)cc1 4.11 µM, Cc1ccc(C(=O)O/N=C(\N)c2ccccn2)c(Cl)c1 0.0919 µM, COc1cccc(-c2nc3ccccc3s2)c1 5.17 µM, O=C(COC(=O)c1ccccc1[N+](=O)[O-])c1ccc2c(c1)OCO2 0.0461 µM, O=C(Nc1cccc(-c2nc3ccccc3s2)c1)c1cc(-n2cnnc2)ccc1Cl 8.19 µM, Cc1ccc(C(=O)Nc2cccc(C(=O)O)c2)cc1S(=O)(=O)N1CCOCC1 16.3 µM, COc1ccc2nc(NC(=O)Cc3cccs3)sc2c1 13 µM, Cc1c(C)c2ccc(OCC(=O)Nc3ccccn3)c(C)c2oc1=O 0.0919 µM

Potency, inactive:
COc1cc(C(=O)Nc2cc(C)c(O)c(-c3nc4ccccc4s3)c2)cc(OC)c1OC, CC(C)Oc1ccc(C(=O)Nc2ccc(-c3nc4ccccc4s3)cc2)cc1, O=C(O)c1ccc(NC(=O)c2cccc(C(=O)Nc3ccc(C(=O)O)cc3)c2)cc1, CN(C)S(=O)(=O)c1ccc(C(=O)Nc2cccc(C(=O)O)c2)cc1, COc1ccc(CC(=O)Nc2ccc(-c3nc4ccccc4s3)c(C)c2)cc1, COc1ccc(C(=O)Nc2cccc(C(=O)O)c2)cc1S(=O)(=O)N1CCCC1, COc1ccc2nc(NC(=O)c3nc(S(=O)(=O)Cc4ccc(C)cc4)ncc3Cl)sc2c1, CC(C)c1ccc(C(=O)Nc2ccc(-c3nc4ccccc4s3)c(Cl)c2)cc1, O=C(O)c1cccc(NC(=O)c2cccc(S(=O)(=O)N3CCc4ccccc43)c2)c1, O=C(O)c1ccc(NC(=O)c2cc(S(=O)(=O)N3CCCCC3)c(Cl)cc2Cl)cc1, COc1ccc2nc(NC(=O)CCc3ccc(OC)c(OC)c3)sc2c1, Cc1cccc(C(=O)Nc2ccc(-c3nc4ccccc4s3)cc2Cl)c1, Cc1ccc(S(=O)(=O)N2CCOCC2)cc1C(=O)Nc1ccccc1C(=O)O, COc1ccc2nc(NC(=O)CCc3nc(-c4ccccc4F)no3)sc2c1
